# Sampled rows, rich in hits. Any-hit rate of the full collection: about 12%.
# LASV entry inh = blocks Lassa virus binding to or entry into cells. Lassa virus pseudotype entry inhibition, cell reporter. Potency, µM (series often up to 37.9 µM), actives largely listed as inhibitors. 300,000 tested, 1.2% active. AID 540256; calls by dose curve; tested in HEK293 cells; further: nearly all actives have a fitted effect of over 50% in size
# Marburg entry inh = Marburg virus entry inhibition; Marburg virus pseudotyped entry inhibition, cell reporter; Potency, µM (titrated, usually from 37.8 µM), hits mostly inhibitors; 300,000 tested, 1.8% active; AID 540276; calls by dose curve; tested in HEK293 cells
# Shiga toxin inh = blocks Shiga toxin action in Vero cells. Vero cells, Shiga toxin protein synthesis inhibition reporter. inhibition, % at 38.7 µM. 290,000 tested, 9.2% active. AID 2315; in the data active means inhibition mostly above about 28%, no sharp cut-off; inactive means mostly below about 43%
# CHX counter = counter-screen for Shiga toxin inhibitors: cycloheximide protein synthesis inhibition | 300,000 tested, 12% active | AID 2314 | cell reporter, cycloheximide protein synthesis inhibition counterscreen | max response, %; in the data active means max response mostly above about 13%, no sharp cut-off; inactive means mostly below about 14%; further: read at 38.3 µM for the half of the compounds with a filed dose
# Numbers stand for hits; 0 = inactive; ? = inconclusive; - = no result shown; + = active, no number.
SMILES,LASV entry inh,Marburg entry inh,Shiga toxin inh,CHX counter
Cc1ccc(-n2c(=S)[nH]c3c(oc4ccccc43)c2=O)cc1C,0,0,27,13
Nc1ccccc1Nc1nc2ccccc2[nH]1,?,0,33.8,27.1
CCOc1ccc2nc(N/C(N)=N/C(=S)Nc3ccc(C)c(C)c3)nc(C)c2c1,0,0,0,0
CCc1ccc(-n2c(=O)c3cccnc3n2CC(=O)N(CC)c2cccc(C)c2)cc1,0,-,-,-
O=C(Cn1cnnn1)NCc1ccccc1,0,0,0,0
CCSc1ncnc2c1oc1ccccc12,0,0,0,0
CC(C)(C)C(=O)O/N=C(\N)c1ccc(-c2csnn2)cc1,?,0,78.3,44.6
CCOC(=O)C1CCN(S(=O)(=O)c2ccc3c(c2)CCN3C(=O)C2CCC2)CC1,-,-,0,0
O=C(C[n+]1cc(-c2ccccc2)n2c1CCC2)N1c2ccccc2Sc2ccccc21,0,0,0,0
Cc1[nH]c2ccc(C(=O)NCCN3CCOCC3)cc2c1C,-,-,0,0
CC(=O)c1ccc(NC(=O)CCCN2C(=O)COc3ccc(C)cc32)cc1,0,0,0,0
COc1cccc(/C=N/NC(=O)c2cnn(-c3ccccc3)c2N)c1,-,-,71.7,45.9
COc1ccc(N/C=C/C(=O)C(C)(C)C)cc1,0,0,93,31
COc1ccc2[nH]c(C(=O)Nc3ccc(C)c(F)c3)cc2c1,0,?,69,36
CCCOc1ccc(C(=O)CCNC(Cc2c[nH]c3ccccc23)C(=O)O)cc1 (centres undefined),-,-,0,0
O=C(Cc1c[nH]c2ccccc12)OCC(=O)c1ccccc1,0,0,0,49
Cc1ccc(C(=O)N[C@H](C(=O)OCc2nnc(-c3ccccc3)o2)C(C)C)cc1,0,0,0,26
CCOC(=O)C1(C)C=C(Nc2ccc(C(N)=O)cc2)C(=O)N1c1ccccc1 (centres undefined),0,0,-,-
CCc1ccc(NC(=O)c2cnc3scc(C)n3c2=O)cc1,-,-,11.0,34.0
O=C(COc1ccc2oc(-c3ccccc3)cc(=O)c2c1)NCc1ccco1,0,?,0,24.6
Cc1cccc(Oc2sc(C(=O)c3ccccc3)c(N)c2C#N)c1,1.58µM,?,0,0
CCc1ccc(-n2c(=O)c3c4c(sc3n(CC(=O)NCCCOC)c2=O)CCCC4)cc1,0,0,-,-
CC(C)(C)C(=O)N1CCN(c2ccc(Cl)cc2[N+](=O)[O-])CC1,0,?,33,25
CC(=O)c1cccc(N(CC(=O)Nc2ccc(F)cc2F)S(C)(=O)=O)c1,?,0,51,30
O=C(O)c1ccc2c(c1)N(Cc1ccccc1)C(=O)c1ccccc1S2,0,0,0,0
SMILES,LASV entry inh,Marburg entry inh,Shiga toxin inh,CHX counter
COc1ccc(CNc2nc(Cl)c(C#N)s2)cc1,-,-,45,41
O=C(CSc1ccccc1)NCCc1ccc(F)cc1,-,-,-,29
Cc1cc(OCC(=O)NCCCn2ccnc2)c2c(C)c(C)c(=O)oc2c1,-,-,0,0
Cc1cc(C)n(S(=O)(=O)/C=C/c2ccccc2)n1,?,5.2µM,0,0
Cc1occc1C(=O)NNC(=S)Nc1ccccc1C(F)(F)F,0,?,56,26
COc1ccccc1CN1CCCC(CN(CCN(C)C)C(=O)c2ccc(C)cc2)C1 (centres undefined),-,-,0,0
CC(NC(=O)C1CCC(C(=O)NC(C)c2ccccc2)CC1)c1ccccc1 (centres undefined),-,-,0,0
CCSc1ccccc1C(=O)Nc1cccc(OC)c1,0,?,0,15
COc1ccc(-c2cn3cc(C)ccc3n2)cc1Br,?,14.1µM,58.7,40.2
Cn1c(=O)n(CCc2ccccc2)c(=O)c2c1nc1n2CCCN1Cc1ccccc1,15.8µM,?,0,0
COc1ccc(C(=O)Nc2cccc(C(=O)O)c2)cc1S(=O)(=O)N1CCCC1,0,0,0,0
[O-]/[N+](=C/c1ccco1)c1ccccc1,-,-,0,23
COc1ccc(CNC(=S)Nc2cccc(F)c2)cc1,0,0,28.3,11.8
CN(CC(=O)Nc1cccc(F)c1)C(=O)c1ccncc1,?,0,0,0
Fc1ccc(N2CCN(C3=Nc4cccc5cccc3c45)CC2)cc1,?,?,74.1,24.3
COc1ccc(CNC(=O)Cn2nnc3ccccc3c2=O)cc1,-,-,60,22
CCOC(=O)C(Oc1ccc2c(-c3ccc(OC)cc3)cc(=O)oc2c1C)c1ccccc1 (centres undefined),13µM,?,0,0
COc1ccc(-c2nc(CSCC(=O)NC3CCCC3)c(C)o2)cc1OC,0,0,0,0
O=C(NC1CCCCCC1)C1CCCN(c2ncccn2)C1 (centres undefined),0,0,0,24
O=C(Nc1ccccc1C(=O)N1CCCCC1)NC1CCCCC1,-,0,0,0
CC(C)NC(=O)c1ccc(-c2ccc(Cl)c(C(F)(F)F)c2)o1,0,0,0,0
COc1ccccc1C1=NOC(Cn2c(NCCOCCO)nc3c2c(=O)n(C)c(=O)n3C)C1 (centres undefined),-,-,0,0
COc1ccc(C2(c3ccc(OC)cc3)NC(=O)NC2=O)cc1,?,0,0,0
O=C(CSCc1ccc(F)cc1)NCc1ccc(F)cc1,0,0,0,0
Cc1ccc(-c2cc(C(=O)NC3CCCC3)no2)cc1,0,10µM,92,37
SMILES,LASV entry inh,Marburg entry inh,Shiga toxin inh,CHX counter
COc1ccc(C(=O)Nc2scc(-c3ccc(Cl)cc3Cl)c2C(N)=O)cc1,0,0,153,44
Cc1cc(C(=O)CSc2nc3ccccc3[nH]2)c(C)n1C,?,?,54,46
c1ccc(C(Cc2nc(-c3cccnc3)no2)c2ccccc2)cc1,0,?,0,0
CCc1ccc(C2c3[nH]c4ccccc4c3CCN2C(=O)CNC(N)=O)cc1 (centres undefined),0,0,0,0
CCOC(=O)C(C(=O)OCC)N(C#N)c1nc(N(C)C)nc(N(C)C)n1,0,0,0,0
CCOC(=O)/C(=C/c1c[nH]c2ccccc12)NC(C)=O,0,0,0,0
COc1ccc2cc(C(=O)N3CCN(C)CC3)[nH]c2c1,-,-,86.1,32.6
COc1ccc(C2CC(=O)c3sc(NC(C)=O)nc3C2)cc1 (centres undefined),0,?,+,20
O=S(=O)(O)c1ccc(N=Nc2ccccc2)cc1,0,0,0,0
CCOc1ccc(C(O)(c2ccccc2OC)C(CN2CCCC2)c2ccccc2)cc1 (centres undefined),-,-,0,0
COc1ccc(N2CCN(C(=O)c3ccccc3NS(=O)(=O)c3ccc(C)cc3)CC2)cc1,?,?,0,0
CCN(CC(=O)Nc1ccc(NC(C)=O)cc1)C(=O)/C=C/c1ccc([N+](=O)[O-])cc1,0,0,-,-
CCn1c(-c2ccccn2)nc2cc(S(=O)(=O)N(C)C)ccc21,0,0,0,17
O=C(Nc1c(-c2ccccc2)nc2ccccn12)c1ccco1,0,0,0,12
Cc1ccc(-c2cnn(-c3cccc([N+](=O)[O-])c3)c2N)cc1,0,?,103,46
C/C(CC(=O)Nc1c(C)cc(C)cc1C)=N\NC(=O)c1cnccn1,0,0,0,50
CC(C)(C)C1CCC(=O)N(CCSc2ccccc2)CC1 (centres undefined),-,-,61.8,32.2
CN(C)/C=N/c1sc2c(c1C#N)CCC2,?,0,0,43.5
S=C(NCc1ccc(Cl)c(Cl)c1)Nc1ccc2c(c1)OCO2,0,0,0,0
Cc1nc2scc(-c3ccco3)c2c(=O)n1/N=C/N(C)C,0,?,0,0
Cc1ccc(N2C(=O)C3ON(c4ccccc4)C(CC(C)C)C3C2=O)cc1 (centres undefined),-,-,0,9.3
CN(Cc1nc(-c2cnccn2)no1)CC(O)c1ccccc1 (centres undefined),-,0,0,0

# Screens (PubChem)
